ugtP null kill = compounds lethal to S. aureus RN4220 ugtP deletion mutant. AID 1259309. 330,000 tested, 0.54% active. OD600 growth, 16 h. growth inhibition, % (no concentration beside the values); in the data active = growth inhibition above about 68%;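 also: plate controls were untreated wells for no effect and antibiotic for full effect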
RecA splice inh = inhibitors of M. tuberculosis RecA intein splicing; cell-free RecA intein splicing, fluorescence; inhibition, % (no concentration beside the values); 290,000 tested, 0.75% active; P9WHJ3; in the data active = inhibition above about 30%;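 also: 0% = vehicle wells and 100% = reference inhibitor control wells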
Target sequence (P9WHJ3 whole entry, looked up, canonical isoform): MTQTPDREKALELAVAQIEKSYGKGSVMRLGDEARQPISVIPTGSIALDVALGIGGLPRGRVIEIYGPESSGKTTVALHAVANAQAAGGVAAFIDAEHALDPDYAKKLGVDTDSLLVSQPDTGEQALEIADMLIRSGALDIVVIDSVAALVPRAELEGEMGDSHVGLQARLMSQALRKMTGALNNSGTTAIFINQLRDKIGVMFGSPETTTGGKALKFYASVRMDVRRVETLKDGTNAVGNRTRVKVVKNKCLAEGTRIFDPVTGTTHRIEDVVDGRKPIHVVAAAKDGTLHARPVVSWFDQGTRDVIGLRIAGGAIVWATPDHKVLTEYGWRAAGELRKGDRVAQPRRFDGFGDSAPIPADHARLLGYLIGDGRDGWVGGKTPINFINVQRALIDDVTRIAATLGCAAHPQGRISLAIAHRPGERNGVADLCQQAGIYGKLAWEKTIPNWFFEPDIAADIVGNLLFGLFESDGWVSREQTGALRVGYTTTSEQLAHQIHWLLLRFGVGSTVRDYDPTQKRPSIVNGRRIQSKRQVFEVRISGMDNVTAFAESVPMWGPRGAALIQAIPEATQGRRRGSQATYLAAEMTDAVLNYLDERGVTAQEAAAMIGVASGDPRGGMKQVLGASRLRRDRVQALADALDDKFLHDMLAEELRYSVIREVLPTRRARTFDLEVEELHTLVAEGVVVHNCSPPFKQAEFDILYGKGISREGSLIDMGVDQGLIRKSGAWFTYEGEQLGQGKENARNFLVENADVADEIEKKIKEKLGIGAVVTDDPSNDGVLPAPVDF
BJeLR viability = BJeLR cell viability loss; BJeLR (HRASV12) viability, CellTiter-Glo ATP luminescence, 48 h; inhibition, % (concentration not given with the values); 300,000 tested, 0.17% active; AID 1554; in the data active = inhibition above about 50%
Mtb hypoxia rep = inhibitors of hypoxia-regulated fluorescent reporter in Mycobacterium tuberculosis | M. tuberculosis hypoxia-regulated fluorescent reporter, fluorescence | fluorescence inhibition, % (test concentration not listed) | 300,000 tested, 0.1% active | AID 1159583; in the data active = fluorescence inhibition mostly above about 23%, no sharp cut-off; inactive = mostly below about 17%
CCHF vOTU inh-1 = blocks the CCHF virus ovarian tumor domain protease | inhibition, % at 11.5 µM | AID 651958 | 370,000 tested, 0.55% active | CCHFV vOTU protease, Pep-AMC fluorescence; also: 0% = vehicle wells with enzyme and 100% = no enzyme wells
Sa RN4220 lethal = kills Staphylococcus aureus RN4220; S. aureus RN4220 growth, OD600, 16 h; inhibition, % (concentration not given with the values); 330,000 tested, 0.33% active; AID 1259311; in the data active = inhibition above about 85%;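 also: plate controls were untreated cells for no effect and reference antibiotic for full effect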
CCHF vOTU inh-2 = CCHFV vOTU protease inhibition, confirmation; inhibition, % at 11.5 µM; AID 686976; 1,900 tested, 17% active; Recombinant CCHFV vOTU, Pep-AMC fluorescence; shares compounds with CCHF vOTU inh-1
Numbers without * were called inactive; x = no result shown; ! = not confirmed by another sample. An excerpt weighted towards active compounds, which were near 1.6% of everything screened. Rule as the data show it, unless noted: active = inhibition above about 30%; inactive = the rest.

SMILES	ugtP null kill	RecA splice inh	BJeLR viability	Mtb hypoxia rep	CCHF vOTU inh-1	Sa RN4220 lethal	CCHF vOTU inh-2
COc1cc(C=C2C(=O)C=CC2=O)ccc1O	x	x	x	x	41*	x	-11
C=CCN(CC=C)C(=S)Nc1ccc2nsnc2c1	-5	1	11	12	51*	5	87*
CCCNS(=O)(=O)c1ccc(Oc2ncc(C(F)(F)F)cc2Cl)cc1	-14	-1	4	-5	31*	-4	-2
Oc1c(Cl)c(Cl)c2ncccc2c1Cl	5	x	x	4	11	25	x
CCOC(=O)c1csc(-n2nc(C)cc2C(F)(F)F)n1	5	2	-9	-10	31*	6	1
Cc1cc(C)c2nc(N3C(=O)C(O)=C(C(=O)c4ccco4)C3c3cccc(O)c3)sc2c1 (configuration not stated)	88*	x	x	1	36*	54	-1
O=S(=O)(C=Cc1ccccc1)N1CCN(Cc2ccccc2)CC1	5	x	x	14	x	1	x
COc1ccc(C2(c3ccc(OC)cc3)NC(=O)N(CC(=O)N(C)C3CCC(C)CC3)C2=O)cc1 (configuration not stated)	2	x	x	-1	30*	2	2
COc1ccccc1NS(=O)(=O)c1cccc(C(=O)N/N=C/c2ccc(C)o2)c1	x	0	-2	x	3	x	x
Cc1ccc(S(=O)(=O)N(C)CC2Oc3ccc(NC(=O)Nc4c(C)noc4C)cc3CC(=O)N(C(C)CO)CC2C)cc1 (configuration not stated)	4	x	x	-6	x	2	x
CCN(c1cccc(C(F)(F)F)c1)S(=O)(=O)c1ccc2c(c1)CCN2C(C)=O	4	0	-1	x	42*	21	2
O=C(COC(=O)c1ccc([N+](=O)[O-])s1)NCc1ccc(F)cc1	17	-1	7	6	71*	22	77*
COC(=O)C1=C(c2c(C)noc2C)CC2CCC1N2C(=O)NC1CCCCC1 (configuration not stated)	-7	x	x	7	x	4	x
COc1ccc(C(=O)NNC(=S)NC(=O)c2ccc(Cl)cc2)cc1	80	x	6	-4	-11	75	x
S=C(Nc1ccc2nc(-c3ccccn3)c(-c3ccccn3)nc2c1)N1CCOCC1	4	-35	4	0	36*	-1	-58
Cc1ccc(S(=O)(=O)NC2=C(N3CCN(c4ccccc4F)CC3)C(=O)c3ccccc3C2=O)cc1	x	7	-1	x	53*!	x	26
O=C(Nc1ccccc1)Nc1ccccc1NS(=O)(=O)c1cccs1	5	4	-7	12	3	-2	x
CC1(C(=O)Nc2cccc(OC(F)(F)F)c2)Cc2c(-c3ccc4c(c3)OCO4)ccnc2O1 (configuration not stated)	x	x	x	x	31*	x	-11
COC(=O)[C@]12CCCCC=C1N(CCC1=CCCCC1)C(=O)[C@H](CC(=O)NCCC(C)C)C2	x	x	x	x	44*	x	-6
COCCNC(=O)c1cccc(S(=O)(=O)N2CC3(C)CC2CC(C)(C)C3)c1 (configuration not stated)	1	-2	-11	2	33*	4	-13
COc1cccc(C(C(=O)NC2CCCC2)N2CCN(c3cc(C)ccc3C)CC2)c1OC (configuration not stated)	x	x	x	x	30*	x	-5
CCCCCCCCN1C(=O)[C@@H](CC(=O)NCCCOCCCC)C[C@@]2(C(=O)OC)C1=C[C@H](COCc1ccccc1)O[C@@H]2C	x	x	x	x	30*	x	8
CC(=O)Nc1cccc(NC(=O)/C=C/c2ccc(S(=O)(=O)N3CCOCC3)cc2)c1	10	x	x	10	12	4	x
CCN(CC)CCCN1C(=O)C(=O)/C(=C(/O)c2ccccc2)C1c1cc(OC)ccc1OC (configuration not stated)	x	-1	-2	x	54*	x	-28
O=C1NC(=O)N(Cc2ccc(F)cc2)C(=O)/C1=C\c1ccc([N+](=O)[O-])s1	x	10	25	x	32*	x	23
SMILES	ugtP null kill	RecA splice inh	BJeLR viability	Mtb hypoxia rep	CCHF vOTU inh-1	Sa RN4220 lethal	CCHF vOTU inh-2
CCCCC[C@@H]1C=C(C(=O)O)[C@H](c2ccc(Cl)cc2)N1S(=O)(=O)c1ccc(C)cc1	x	x	x	x	32*	x	3
CCc1ccc([C@@H]2CC(=O)[C@@H]3CN(S(=O)(=O)c4ccc(Cl)cc4)[C@H](c4ccc(C)cc4)C[C@@H]3N2S(=O)(=O)c2ccc(C)cc2)cc1	x	x	x	x	35*	x	-5
CCCCCC(=O)N/N=C/c1ccc([N+](=O)[O-])o1	x	x	-5	x	16	x	x
CCOC(=O)C1C2COc3ccc(Br)cc3C2N2C(=O)CN(CC3CCCO3)C(=O)[C@@]12C (some centres not stated)	4	x	x	16	x	6	x
O=C(NN=Cc1ccccc1OC(=O)N1CCOCC1)c1cccs1	-1	x	x	1	x	4	x
O=C1c2cccc(O)c2C(=O)c2c(O)cccc21	x	13	2	x	x	x	x
CCCCCCCCN1C(=O)[C@@H](CC(=O)N2CCN(C(=O)OCC)CC2)C[C@@]2(C(=O)OC)C1=C[C@H](C(C)C)O[C@@H]2C1CC1	x	x	x	x	33*	x	17
COc1ccc(/C=N/NC(=O)c2nn(-c3ccccc3)c(=O)c3c(N)scc23)cc1	x	68*	4	x	50*	x	91*
CC(=O)OC1CC[C@@]2(C)C(=CCC3C4CCC(C5(C)OCCO5)[C@@]4(C)CCC32)C1 (some centres not stated)	5	x	x	16	x	-4	x
COc1ccc(-c2ccc(OC)c(C3C4C=CCC[C@@]4(C)C(=O)N3Cc3ccccc3)c2)cc1OC (some centres not stated)	3	x	x	6	x	-7	x
O=S(=O)(Nc1cccc2ccccc12)c1cccs1	-5	4	15	16	7	4	x
COc1ccc(S(=O)(=O)Nc2cc(Sc3ncn[nH]3)c(O)c3ccccc23)cc1	x	x	x	x	107*	x	99*
CCCCOCCCNC(=O)C[C@H]1C[C@@]2(C(=O)OC)C(=C[C@H](C(C)C)O[C@@H]2C2CC2)N(CCC2=CCCCC2)C1=O	x	x	x	x	39*	x	6
CCCN1CCCCC1C(=O)Nc1c(C)cccc1C (configuration not stated)	-1	x	x	-1	x	5	x
COC(=O)C1=C(C)N(Cc2ccccc2C(F)(F)F)C(=NCc2ccc(C(F)(F)F)cc2)NC1c1cccc(Cl)c1 (configuration not stated)	x	x	x	x	36*	x	-5
CCN1C(=O)[C@@H]2[C@H](C1=O)[C@@H]1C(=O)Nc3ccccc3C(=O)N1[C@@H]2c1ccc(OC)cc1	x	0	2	x	34*	x	-31
OCCC1CC(O)C(O)[C@]2(OCc3ccccc32)O1 (some centres not stated)	6	x	x	6	x	4	x
O=C1N=C(N2CCOCC2)S/C1=C\c1cccs1	x	1	1	x	6	x	x
O=C1CCN(CC2CCCCC2)C=C1C(=O)c1ccccc1	x	x	x	x	32*	x	-13
O=C(NN=C/C=C/c1ccccc1[N+](=O)[O-])c1cc(-c2cccnc2)nc2ccccc12	-5	x	x	-5	x	-1	x
COc1cc2c(c(O)c1OC)C1Cc3ccc(OC)c(OC)c3CN1CC2 (configuration not stated)	x	x	x	x	-1	x	x
Cc1cccc(NC(=S)N/N=C/c2ccc([N+](=O)[O-])s2)c1	x	-14	2	x	35*	x	-1
Cc1c(C(=O)N2CC3(CC(c4cccc(NC(=O)CC(c5ccccc5)c5ccccc5)c4)=NO3)CC2C(N)=O)cc([N+](=O)[O-])cc1[N+](=O)[O-] (configuration not stated)	5	x	x	-3	x	1	x
COc1cc(/C=C/C(=O)OCC(=O)Nc2ccc3c(c2)OCCO3)ccc1O	2	1	-3	6	-7	0	x
